For part of these data: Potency and affinity values are given separately. Activity calls are given as the source filed them. Entries that show only a call come without a potency. Unless noted, how the calls were made is not given here.
Columns and labels:
[1] = molecular target: Cell division control protein 42 homolog (Homo sapiens) (UniProt P60953); test: inhibition of fluorescent GTP binding to constitutively active Cdc42 – biochemical, multiplex bead flow cytometry, Bodipy-FL-GTP, dose response (AID 1333;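 active means fitted half-maximal concentration within the tested dose range, moderate curve steepness, a statistically real signal drop, and little compound fluorescence or tag-binding interference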); conditions: bead-based flow cytometry; series mostly up to 100 µM
[2] = molecular target: Cell division control protein 42 homolog (Homo sapiens) (UniProt P60953); test: inhibition of fluorescent GTP binding to wildtype Cdc42 – biochemical, multiplex bead flow cytometry, Bodipy-FL-GTP, dose response (AID 1334;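 active means fitted half-maximal concentration within the tested range, moderate curve steepness, significant signal drop, and little compound fluorescence or bead-linkage interference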); conditions: bead-based flow cytometry, Bodipy-FL-GTP binding to GST-Cdc42; at 100 µM (top of the series) unless noted
[3] = molecular target: GTPase HRas (Homo sapiens) (UniProt P01112); test: Ras wt fluorescent GTP loading blockade – biochemical, wildtype, multiplex bead flow cytometry, dose response (AID 1335;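 active means fitted half-maximal concentration within 10 nM to 100 µM, steepness 0.5 to 2, significant signal drop, low assay interference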); conditions: bead-based flow cytometry, Bodipy-GTP binding to GST-Ras; at 100 µM (top of the series) unless noted
[4] = system: Ras-related protein Rab-7a (dog), GTP binding; test: blockers of fluorescent GTP binding to Rab7 – biochemical, wildtype, multiplex bead flow cytometry, dose response (AID 1336); conditions: bead-based flow cytometry; series mostly up to 100 µM
[5] = molecular target: Ras-related C3 botulinum toxin substrate 1 (Homo sapiens) (UniProt P63000); test: inhibition of wildtype Rac1 nucleotide loading – biochemical, multiplex bead flow cytometry, dose response (AID 1340;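 active means dose curve with midpoint inside tested range, moderate steepness, plateau gap beyond fit error, low compound glow and bead-link interference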); conditions: GST-Rac1 beads, Bodipy-FL-GTP binding; at 100 µM (top of the series) unless noted
[6] = molecular target: GTPase HRas (Homo sapiens) (UniProt P01112); test: blockade of GTP loading onto mutant Ras – biochemical, activated mutant, multiplex bead flow cytometry, dose response (AID 1341;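 active means dose-response curve with midpoint inside the tested range, moderate steepness, significant amplitude and little compound fluorescence or bead-attachment interference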;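 further: GST-tagged constitutively activated Ras mutant immobilized on beads and multiplexed with other GTPases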); conditions: bead-based flow cytometry, Bodipy-FL-GTP binding; series mostly up to 100 µM

Sequence of Cell division control protein 42 homolog (Homo sapiens) (P60953 whole entry, looked up): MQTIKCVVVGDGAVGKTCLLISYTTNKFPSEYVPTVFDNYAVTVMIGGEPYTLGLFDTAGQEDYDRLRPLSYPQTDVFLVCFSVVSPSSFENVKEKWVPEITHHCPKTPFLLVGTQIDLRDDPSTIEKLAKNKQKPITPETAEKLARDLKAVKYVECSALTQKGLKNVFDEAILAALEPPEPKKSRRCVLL
Sequence of GTPase HRas (Homo sapiens) (P01112 whole entry, looked up): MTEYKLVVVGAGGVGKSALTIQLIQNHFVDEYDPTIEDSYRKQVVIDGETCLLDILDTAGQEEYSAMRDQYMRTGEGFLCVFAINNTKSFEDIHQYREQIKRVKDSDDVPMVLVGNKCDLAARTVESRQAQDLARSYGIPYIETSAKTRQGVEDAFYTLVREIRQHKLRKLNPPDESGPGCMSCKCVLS

Compound	outcome [1]	fluorescence, percent of control (lower = inhibition) [2] [%]	GTP binding, percent of control [3] [%]	outcome [4]	GTP binding signal, raw median fluorescence (lower = inhibition) (MCF (arbitrary fluorescence units)) [5]	outcome [6]
Nc1c(C(=O)C2CC2)sc2nc(-c3cccs3)cc(C(F)(F)F)c12	inactive	495	441	inactive	468	inactive
COc1ccccc1N1CCN(S(=O)(=O)c2cccc(F)c2)CC1	inactive	49	62.4	inactive	213	inactive
CSc1nc2ccc(NS(=O)(=O)c3c(Cl)cccc3Cl)cc2s1	inactive	31.2	77.9	inactive	245	inactive
COc1cccc(NC(=O)CSc2nc3c([nH]c4ccccc43)c(=O)n2C)c1	inactive	42.8	92.1	inactive	293	inactive
Oc1c(CN2CCOCC2)ccc2ccccc12	inactive	36.2	84.5	inactive	250	inactive
CCN(CC)S(=O)(=O)c1ccc2c(c1)c(=O)c(C(=O)N1CCc3ccccc3C1)cn2C	inactive	96.7	172	inactive	225	inactive
COc1ccc(OCc2oc3ccc(OC)cc3c2C(=O)O)cc1	inactive	53.9	82.7	inactive	28.2	inactive
CCC(C)NC(=O)CSc1nc2n[nH]c(C)c2c(=N)n1-c1ccc(OC)cc1 (stereo not given)	inactive	36	48.9	inactive	111	inactive
CCOc1cc(/C=N/NC(=O)C(C)Sc2ccccc2)ccc1O (stereo not given)	inactive	31.8	73.5	inactive	165	inactive
Cc1ccc(C(=O)O)c(OCc2ccccc2C)c1	inactive	62.4	208	inactive	59.3	inactive
O=C(CCc1ccc(S(=O)(=O)NCCc2ccccc2)cc1)Nc1ccc2c(c1)OCO2	inactive	52.3	67.2	inactive	212	inactive
Cc1ccccc1NC(=O)c1ccc(NC(=O)C2CC(=O)OC23CCCCC3)cc1 (stereo not given)	inactive	32.9	76.1	inactive	195	inactive
COc1ccc(OCc2c(C)cccc2C)c(C(=O)O)c1	inactive	58.3	203	inactive	55	inactive
CCOC(=O)c1cc2c(N)c(C(=O)c3ccc(Br)cc3)sc2[nH]c1=O	inactive	29	69.1	inactive	145	inactive
O=C(COc1cc(Cl)ccc1Cl)Nc1nnc(CC(=O)N2CCOCC2)s1	inactive	90.6	152	inactive	178	inactive
O=C(Nc1cccc(-c2ccc3nncn3n2)c1)c1ccco1	inactive	32.1	73	inactive	157	inactive
Cc1ccc(OCc2ccc(C(=O)O)o2)cc1C	inactive	61.7	90.6	inactive	34.8	inactive
COc1ccc2c(c1)c(C(=O)O)cn2CCOc1ccccc1C	inactive	61.2	204	inactive	59.4	inactive
CCCc1cc(-n2ccnc2)n2c(nc3ccccc32)c1C#N	inactive	172	195	inactive	212	inactive
O=C(CN1CCN(c2ccc(O)cc2)CC1)Nc1cc(S(=O)(=O)N2CCCCC2)ccc1Cl	inactive	35.8	87.7	inactive	281	inactive
CCCOC(=O)NC1CCS(=O)(=O)C1 (stereo not given)	inactive	99.8	159	inactive	198	inactive
CCCn1cc(CN2CCCC(CNC(=O)c3ccc(F)cc3)C2)c(C)n1 (stereo not given)	inactive	37.6	85.7	inactive	247	inactive
COc1cc(/C=N\NC(=O)c2ccc(Cn3nc([N+](=O)[O-])c(Cl)c3C)o2)ccc1O	inactive	29.9	82	inactive	107	inactive
Cc1nc2c(-c3ccc(Cl)cc3)c(C)[nH]n2c(=O)c1Cc1ccccc1	inactive	34.5	75.9	inactive	158	inactive
Cc1cc(C)n2nc(SCCOc3ccc(F)cc3)nc2n1	inactive	42.7	78.4	inactive	166	inactive
COCc1cc(C)nc(N/N=C/c2ccc(-c3ccc(C(=O)O)c(Cl)c3)o2)c1C#N	inactive	30.6	74.4	inactive	180	inactive
Cc1ccc(C2=NN(S(=O)(=O)c3ccccc3)C(c3ccccc3O)C2)cc1 (stereo not given)	inactive	50.2	104	inactive	158	inactive
C/C(=C1/SC(=S)N(CCC(=O)O)C1=O)c1ccc(O)cc1	inactive	29.5	80.9	inactive	254	inactive
O=C(Nc1ccccc1F)c1ccccc1-c1ccccc1	inactive	47.5	60.2	inactive	203	inactive
CCOC(=O)c1cc(C(=O)OCC)c2ccccn2c1=O	inactive	42.1	87.2	inactive	246	inactive

From PubChem BioAssay
